In the supplement of paper PMC6555819:

Assays:
Experiment in all cases: PBM binding z-score (relative to random genomic background probes); higher = stronger binding; sequences stand for … in GC…GCGATTGACAGCGTAGAATGAAGG
[1] = test system: FXR:RXRa (NR concentration 270 nM, RXRa partner concentration 90 nM)
Outline: (§1)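 Random background probes are the reference for binding z-scores. These scores derive from regression-normalized fluorescence on custom Agilent 4×180K protein-binding microarrays incubated 1 h with ligand-free nuclear receptor dimers. Binding was detected with antibodies against each partner (one per run).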

[2] = test system: LXRa:RXRa (NR concentration 270 nM, RXRa partner concentration 90 nM)
Outline: as §1

[3] = test system: LXRa homodimer (NR concentration 270 nM)
Outline: as §1

[4] = test system: LXRb:RXRa (NR concentration 270 nM, RXRa partner concentration 90 nM)
Outline: as §1

[5] = test system: LXRb homodimer (NR concentration 270 nM)
Outline: as §1

[6] = test system: PPARa:RXRa (NR concentration 270 nM, RXRa partner concentration 90 nM)
Outline: as §1

[7] = test system: PPARg:RXRa (NR concentration 180 nM, RXRa partner concentration 90 nM)
Outline: as §1

[8] = test system: PPARg:RXRa 270nM:90nM, anti-RXR (NR concentration 270 nM, RXRa partner concentration 90 nM)
Outline: as §1

[9] = test system: PPARg:RXRa 30nM:10nM, anti-RXR (NR concentration 30 nM, RXRa partner concentration 10 nM)
Outline: as §1

[10] = test system: PPARg:RXRa 90nM:30nM, anti-RXR (NR concentration 90 nM, RXRa partner concentration 30 nM)
Outline: as §1

| Sequence | PBM binding z-score [1] | PBM binding z-score [2] | PBM binding z-score [3] | PBM binding z-score [4] | PBM binding z-score [5] | PBM binding z-score [6] | PBM binding z-score [7] | PBM binding z-score [8] | PBM binding z-score [9] | PBM binding z-score [10] |
| --- | --- | --- | --- | --- | --- | --- | --- | --- | --- | --- |
| CCTCGGAGGACAACAGCAGGTCAGAGCTGCCAGA | 0.202 | 0.89 | 0.459 | 0.176 | -0.75 | 0.561 | 0.1 | -0.313 | -0.784 | -0.736 |
| GGAACGAGGGCAATTTGATAGCAGAGTTTGATGG | 0.502 | 0.242 | -0.405 | 0.427 | -0.315 | 1 | 1.04 | 0.751 | 0.15 | 0.401 |
| GCTAGCAGGCCATTTTGGTCACTCAATGACGGGC | -0.64 | -0.754 | -1.03 | -0.967 | -0.971 | -0.67 | 0.24 | -0.925 | -0.857 | -0.861 |
| CCTCACGGGTCAAGGTTATAGCACGGGTGGTACG | 5.02 | 3.42 | 0.0967 | 2.74 | -0.33 | 4.38 | 3.05 | 3.67 | 0.731 | 2.35 |
| ATCGAAAGGTCGACGAGATGAGTATACACCGTTT | 3.66 | 2.9 | 0.0102 | 2.41 | 0.483 | 4.04 | 2.7 | 2.66 | 1.14 | 1.85 |
| ACTAGCTGGCCAAGGGTCACTCAAGATTAGTCCG | 2.23 | 2.82 | 0.129 | 2.53 | -0.388 | 3.71 | 4.25 | 5.31 | 3.16 | 5.05 |
| AGAATGAGGTTAAAATCAGGGAAACAGAATACAT | 2.65 | 2.59 | 0.234 | 2.08 | 0.345 | 3.69 | 2.3 | 2.46 | 0.879 | 1.7 |
| TAGCCTAGGTCAGAGCGGGCCAGTATACGCTATA | 1.24 | 0.815 | -0.692 | 0.501 | -1.17 | 1.42 | 0.573 | 0.718 | -0.359 | 0.201 |
| CCAAACAGGTGAAAGGTAACTCAGTCTGGTACGC | 0.642 | 0.809 | -0.217 | 1.09 | -0.282 | 3.85 | 7.47 | 7.29 | 7.5 | 8.18 |
| CCGACTGTGGCATAAGGTTACCATAAGCCAGCCC | 0.578 | 2.4 | 0.142 | 1.07 | -0.834 | 1.36 | 0.99 | 1.57 | -0.0445 | 0.844 |
| ACTAGTTGGTCAGCCGAGGTCACACACAATTCGG | 3.43 | 3 | 2.4 | 3.32 | 0.882 | 3.85 | 2.34 | 2.6 | 0.926 | 2.06 |
| CAAACTAGGCCAAAGGTCAAAGTCGAGCCAACCA | 6.1 | 5.86 | 4.2 | 5.75 | 2.08 | 7.88 | 12.3 | 10.6 | 11 | 11.5 |
| GCTAGTTGGTCAGCAAAAGGTCACACACCGGTCG | 3.17 | 4.15 | 4.08 | 3.94 | 0.516 | 4.17 | 2.48 | 4.05 | 1.79 | 3.39 |
| CAAACTACGTCACAGAGGTCAAAGTCCGTGCGTA | 4.81 | 5.44 | 5.72 | 5.02 | 1.87 | 5.12 | 3.52 | 4.59 | 1.9 | 3.91 |
| CCAGACAGGTGAGCAGGTAACTCAGCCTCGATTA | -0.268 | 0.0871 | -0.134 | 0.00402 | -0.328 | 0.272 | 0.174 | -0.00169 | -0.644 | -0.464 |
| CAAACTAGGTCAAAGGTCATAGTCGAGCCAACCA | 7.9 | 6.85 | 5.6 | 6.78 | 2.18 | 7.62 | 14 | 11.2 | 12.9 | 13.1 |
| ACTTACGGGTCAACGAGGTTATAGCGCGCGTATA | 6.93 | 5.04 | 0.711 | 4.5 | 0.647 | 5.73 | 5.68 | 5.59 | 2.17 | 4.49 |
| CCTACTGCGCCACGAAAGGTCATTGATTCAGTGA | 3.86 | 5.05 | 5.64 | 4.54 | 2 | 4.35 | 1.08 | 3.21 | 0.979 | 1.98 |
| CCTTACGGGCCACTCCAGGTTATAGCATCGGAGT | 0.501 | 3.23 | 0.439 | -0.116 | -0.752 | -0.00696 | 0.417 | -0.281 | -0.409 | -0.41 |
| TCCAGTAGGTTAGTCGGGGCATTCAGCCAACATA | 0.407 | 0.471 | 0.422 | 0.794 | -0.477 | 1.38 | 0.45 | 2.08 | 2.7 | 2.41 |
| CCTTACGGGTCTCTGACAGGTTATAGCATTTGGA | -0.234 | 0.159 | -0.00475 | -0.0139 | -0.262 | 0.166 | 0.168 | 0.115 | -0.351 | -0.00111 |
| ATCGAAAGCTCGAAGGTGAGTATACCCACCCGAA | -0.601 | -0.626 | -0.677 | -0.458 | -0.832 | -0.531 | 0.476 | -0.226 | -0.209 | -0.372 |
| AATAGCAGGCCAAGTTTGGGTCACTCAAACAAAG | 0.16 | 0.399 | -0.166 | 0.913 | -0.947 | 1.72 | 0.314 | 0.478 | -0.511 | 0.171 |
| CCTAGTTGGTCAAAGTCACACACGCTATAGGTAC | 0.342 | 0.505 | 0.567 | 0.625 | 0.603 | 0.517 | 1.35 | 1.68 | 0.915 | 1.46 |
